A short description of assay [1]: qHTS assay for small molecule agonists of the p53 signaling pathway (AID 651631; calls by dose curve; further: nearly all actives have a fitted effect of over 15% in size; further: potency means the concentration at half of the fitted maximal effect). In outline: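 HCT-116 cells carrying a stable p53 response element–beta-lactamase reporter were plated, rested 5 h at 37 °C, then exposed to compound in DMSO for 16 h at 37 °C; reporter activity was read as FRET substrate fluorescence after 2 h at room temperature.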
Assay [2] can be described thus: qHTS assay for small molecules that induce genotoxicity in human embryonic kidney cells expressing luciferase-tagged ATAD5 (AID 651632). Further: nearly all actives have a fitted effect of over 15% in size. The gist of the method: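 Luminescent reporter readout, HEK293T ATAD5-luc line: 16 hr drug exposure (37C, 5% CO2) followed by Amplite, 30 min RT.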
Assay [3] in a line: qHTS assay for small molecule agonists of the p53 signaling pathway - cell viability (AID 651633; calls by dose curve; further: nearly all actives have a fitted effect of over 30% in size; further: potency means the concentration at half of the fitted maximal effect). In outline: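 p53RE-bla cells, seeded at 4,000 per well and rested 5 h at 37 C/5% CO2, received compounds in DMSO for 16 h at 37 C. CellTiter-Glo was then added, and luminescence was read after 30 min at room temperature to gauge cytotoxicity.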
Assay [4] can be described thus: qHTS assay for small molecules that induce genotoxicity in human embryonic kidney cells expressing luciferase-tagged ATAD5 - cell viability (AID 651634; calls by dose curve; further: nearly all actives have a fitted effect of over 25% in size). The gist of the method: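 Viability read: CellTiter-Fluor fluorescence, 30 min at 37C. Cells: HEK293T, luciferase-tagged ATAD5. Exposure: 15.5 hr, 37C, 5% CO2, compound or DMSO vehicle.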
A short description of assay [5]: qHTS assay to test for compound auto fluorescence at 590 nm (red) in HepG2 cells (AID 720674). The gist of the method: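 Compound auto-fluorescence is scored relative to Rose Bengal sodium, measured at 540/590 nm in live HepG2 cultures after 1 hr compound contact (37 C, 5% CO2).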
Assay [6] in a line: qHTS assay to test for compound auto fluorescence at 535 nm (green) in HepG2 cells (AID 720675).
A short description of assay [7]: qHTS assay to test for compound auto fluorescence at 460 nm (blue) in HEK293 cells (AID 720678). The gist of the method:
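After cell attachment (4-5 hr, 37C), compounds were pinned onto HEK293 monolayers in 10% dialyzed FBS medium. The blue channel (405/460 nm) was read following overnight culture. Equivalency was calculated against triamterene.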

A short description of assay [8]: qHTS assay to test for compound auto fluorescence at 590 nm (red) in HEK293 cells (AID 720679). The gist of the method: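 Plates of HEK293 cells (10% dialyzed FBS) are treated with 23 nL compound or DMSO vehicle after a 4-5 hr attachment period, incubated overnight at 37C, and read for red fluorescence at 540/590nm.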
The nature of assay [9]: qHTS assay for small molecule disruptors of the mitochondrial membrane potential - cell viability (AID 720634; calls by dose curve;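 further: human HepG2 liver cancer cells; series mostly up to about 83 µM; nearly all actives have a fitted effect of over 20% in size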). The gist of the method: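 HepG2, 1 hr compound, 37 C. ATP luminescence via CellTiter-Glo, 30 min RT, same well as m-MPI.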
The nature of assay [10]: qHTS assay for small molecule disruptors of the mitochondrial membrane potential (AID 720635). The gist of the method:
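HepG2 cells (2,000/well) attached overnight at 37C, then took compound for 1 hr at 37C, 5% CO2. Mito-MPS dye was added for 30 min; fluorescence was read at 490/535 nm (monomers) and 540/590 nm (aggregates).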

A number with no mark means an inactive call. Inconclusive results are not listed. Active and inactive are the calls of the source. Unless noted, the call rests on the fitted dose curve; in most records, active means well fitted curve in the direction sought with a large enough effect in the repeat runs; inconclusive means weak or mixed curves; inactive means no such curve, though single readings can be large; an effect the other way counts as inactive or inconclusive.
On the % scale 0 is the no-effect control and ±100 the full control effect.

Consider `CN1CCCN=C1/C=C/c1cccs1`, for which the Potency entry in assay [1], in assay [2], in assay [3], in [4] and in assay [7] was “inactive” each time. Besides, the result in assay [5], in [6] and in assay [8] was inactive.

Consider `CNC(=O)N(c1ccccc1)c1ccccc1`, for which the Potency entry in [1], in assay [2], in [3], in assay [4] and in [7] was “inactive” in each case. Besides, the result in [5], in assay [6] and in assay [8] was inactive.

In the case of `CCCCCCCCCCCCCCCCBr`, the Potency entry in [1], in assay [2], in assay [3] and in [4] was “inactive” throughout. In assay [5], the fluorescence, relative to Rose Bengal is 0.0532% [at 18.6 µM]. The fluorescence, % of triamterene in assay [7] was -0.0281% [at 18.6 µM]. In addition, the fluorescence, % of fluorescent control in assay [8] is -0.108% [at 18.6 µM].

Consider `O=C(CCCN1CCC(O)(c2ccc(Br)cc2)CC1)c1ccc(F)cc1`, for which the Potency result in assay [1], in [2], in assay [3] and in assay [4] was “inactive” in each case. In addition, the fluorescence, relative to Rose Bengal in assay [5] is 0.666% [at 18.6 µM]. The fluorescence, % of fluorescein control in assay [6] is 0.0047% [at 18.6 µM]. Moreover, the fluorescence, % of triamterene in [7] was -0.176% [at 18.6 µM]. In assay [8], the fluorescence, % of fluorescent control was -0.139% [at 18.6 µM].

Take `CNCCCC1c2ccccc2C=Cc2ccccc21`: the Potency entry in assay [1], in [2], in [3], in assay [4] and in [9] was “inactive” each time. Besides, the fluorescence, relative to Rose Bengal in assay [5] was -0.202% [at 18.6 µM]. The fluorescence, % of triamterene in assay [7] is 0.0209% [at 18.6 µM]. Moreover, the fluorescence, % of fluorescent control in assay [8] is -0.279% [at 18.6 µM].

Regarding `CC(=O)Nc1ccc(N)cc1`, the Potency entry in assay [1], in [2], in assay [3], in assay [4] and in [7] was “inactive” in each case. Also, the molecule was called inactive in assay [5], in assay [6] and in assay [8].

As for `CC(=O)[C@H]1CC[C@H]2[C@@H]3C[C@H](C)C4=CC(=O)CC[C@]4(C)[C@H]3[C@@H](O)C[C@]12C`, the Potency result in [1], in assay [2], in [3], in assay [4] and in [9] was “inactive” throughout. The fluorescence, relative to Rose Bengal in assay [5] was 0.133% [at 18.6 µM]. Moreover, the fluorescence, % of triamterene in assay [7] is -0.0231% [at 18.6 µM]. Besides, the fluorescence, % of fluorescent control in [8] was -0.987% [at 18.6 µM].

Turning to `CC(C)(C)C(=O)O`, the Potency result in assay [1], in assay [2], in [3] and in assay [4] was “inactive” throughout. Besides, the call in [5], in assay [6] and in assay [8] was inactive.

On to `O=C(O)c1snc(Cl)c1Cl`, for which the Potency entry in assay [1], in [2], in [3], in assay [4] and in assay [7] was “inactive” in each case. In addition, the outcome in [5], in assay [6] and in [8] was inactive.

Turning to `C/C=C/C=C/CCCCCCCO`, the Potency entry in assay [1], in assay [2], in assay [3], in assay [4] and in [7] was “inactive” throughout. Also, the result in assay [5], in assay [6] and in assay [8] was inactive.

Consider `CNC(=S)NC`, for which the Potency result in assay [1], in assay [2], in [3] and in [4] was “inactive” each time. Also, the molecule was called inactive in [5], in assay [6] and in assay [8].

As for `CCOc1cc(N)c(Cl)cc1C(=O)NCC1CN(Cc2ccc(F)cc2)CCO1` (configuration not stated), the Potency result in assay [1], in assay [2], in [3], in assay [4], in assay [9] and in [7] was “inactive” in each case. Besides, the result in assay [5], in [6] and in assay [8] was inactive.

`CCCCCCCCCCCC[N+](C)(C)CCCS(=O)(=O)[O-]`: the Potency result in assay [1], in assay [2], in assay [3], in assay [4] and in [7] was “inactive” throughout. For the same molecule, the result in assay [5], in [6] and in assay [8] was inactive.

As to `O=S1OCCO1`, the Potency result in assay [1], in [2], in assay [3], in assay [4] and in assay [7] was “inactive” throughout. In addition, the call in assay [5], in assay [6] and in assay [8] was inactive.

Regarding `CCC(C)(C)C1CCC(O)CC1` (configuration not stated), the Potency result in [1], in assay [2], in assay [3], in assay [4] and in assay [7] was “inactive” throughout. In addition, the outcome in assay [5], in [6] and in assay [8] was inactive.

Turning to `Nc1nc(Cl)nc2c1ncn2[C@@H]1O[C@H](CO)[C@@H](O)[C@@H]1F`, the values for the Potency in [1] and in assay [3] were 0.0841 µM (active) and 0.133 µM (active), respectively. Further, the Potency result in [4], in assay [9] and in assay [7] was “inactive” each time. Besides, the call in [5], in [6] and in assay [8] was inactive.

As to `O=c1[nH]c2ccc(S(=O)CCN3CCC(Cc4ccc(F)cc4)CC3)cc2o1` (configuration not stated), the Potency entry in assay [2], in [3], in assay [4], in assay [9] and in assay [7] was “inactive” in each case. Further, the molecule was called inactive in assay [5], in [6] and in assay [8].

Turning to `CO[C@@]12[C@H](COC(N)=O)C3=C(C(=O)C(C)=C(N)C3=O)N1C[C@@H]1N[C@@H]12`, the Potency is 1.88 µM (active) in [1] and 23.7 µM (active) in [3]. Moreover, the Potency result in [9], in assay [10] and in [7] was “inactive” in each case. Also, the result in [5], in assay [6] and in assay [8] was inactive.

`Fc1ccccc1[C@@H](F)COC1CCC(Nc2ncnc3[nH]ncc23)CC1` (some centres not stated): the Potency entry in assay [1], in assay [2], in assay [3] and in assay [9] was “inactive” in each case. In addition, the outcome in assay [5], in assay [6] and in [8] was inactive.

In the case of `CC[C@@H]([C@H](C)O)n1ncn(-c2ccc(N3CCN(c4ccc(OC[C@@H]5CO[C@@](Cn6cncn6)(c6ccc(F)cc6F)C5)cc4)CC3)cc2)c1=O`, the Potency entry in assay [1], in [2], in [9] and in assay [7] was “inactive” throughout. For the same molecule, the Potency in assay [3] is 29.8 µM (active). Besides, the molecule was classed as inactive in assay [5], in assay [6] and in assay [8].

Regarding `CCCCC1C(=O)N(c2ccccc2)N(c2ccc(O)cc2)C1=O` (configuration not stated), in assay [1], the Potency is 12.7 µM (active). Besides, the Potency entry in assay [2], in assay [4] and in [9] was “inactive” in each case. In addition, the fluorescence, relative to Rose Bengal in [5] is -0.0374% [at 18.6 µM]. Further, the fluorescence, % of fluorescein control in assay [6] is -0.0204% [at 18.6 µM]. Also, the fluorescence, % of fluorescent control in assay [8] is -0.0017% [at 18.6 µM].

In the case of `C[C@@H]1C[C@H]2[C@@H]3CCC4=CC(=O)C=C[C@]4(C)[C@@]3(F)[C@@H](O)C[C@]2(C)[C@H]1C(=O)CO`, the Potency entry in [1], in assay [2], in [3], in assay [9], in assay [10] and in assay [7] was “inactive” each time. Besides, the outcome in assay [5] and in assay [8] was inactive.
